Compound activity as filed in PubChem BioAssay.
Marburg entry = qHTS for Inhibitors of binding or entry into cells for Marburg Virus. Marburg virus pseudotype entry/binding inhibition, cell-based. Potency, µM (doses to about 49.2 µM), inactives show at the highest dose activity change, negative = inhibition, hits mostly inhibitors. hit rate 6.5% among 18,000. AID 720532, 2013
LASV entry inh = qHTS for Inhibitors of binding or entry into cells for Lassa Virus; Lassa virus pseudotyped entry inhibition, cell-based qHTS; Potency, µM (top dose mostly 49.2 µM), inactives show at the top dose activity change, negative = inhibition, usual class: inhibitors; hit rate 4.1% among 18,000; AID 720533, 2013
An asterisk follows results filed as active; u = inconclusive; x = no result shown; ! = not active in a repeat; [ ] = another dose, or the depositor's remark. Most compounds without a hit are left out; they make up all but 8% or so of the library. Calls come from the whole dose curve; tested in HEK293 cells. % is set by controls: 0 for no effect and ±100 for the full control effect; potency is the fitted concentration of half-maximal effect.

SMILES	Marburg entry	LASV entry inh
CC(C)(C)OC(=O)N[C@@H](Cc1c[nH]c2ccccc12)C(=O)O	10.5%	-5.6%
CC[C@@]1([C@@H]2O[C@@H]([C@H]3O[C@@](O)(CO)[C@H](C)C[C@@H]3C)C[C@@H]2C)CC[C@H]([C@]2(C)CC[C@]3(C[C@H](O)[C@@H](C)[C@@H]([C@@H](C)[C@@H](OC)C(C)C(=O)O)O3)O2)O1 (some centres not stated)	0.282µM*	0.447µM*
O=C1C(Nc2ccccc2)=CC(=O)c2ncccc21	5.62µM*	11.2µM*
C=CC[C@@](C(C)=O)(C(=O)OC)[C@@H](NC(=O)OC)c1ccccc1	-3.0%[8.59 µM]	-14.6%[8.59 µM]
COc1cccc2c1C(=O)c1c(O)c3c(c(O)c1C2=O)C[C@@](O)(C(=O)CO)C[C@@H]3O[C@H]1C[C@H](N)[C@H](O[C@@H]2CCCCO2)[C@H](C)O1	1.25µM*	1.12µM*
C[C@H](N)[C@H](O)c1cccc(O)c1	1.4%[17.8 µM]	-2.7%[17.8 µM]
C[C@@H]1[C@@H](c2ccccc2)c2cc3ccccc3nc2-c2nc3ccccc3cc2[C@H]1C(=O)N1CCCC1	25.3%[8.59 µM]	52.2%[8.59 µM]
CN(C)C1CCc2[nH]c3ccc(NC(=O)c4ccc(F)cc4)cc3c2C1 (configuration not stated)	11.2µM*	-20.3%
CCCCC(=O)O[C@@]1(C(=O)CO)C(C)CC2C3CCC4=CC(=O)C=C[C@@]4(C)[C@]3(F)C(O)C[C@]21C (some centres not stated)	-12.5%	-2.0%
CCCCCC(=O)N1C[C@@H](n2cc(-c3ccc(F)cc3)nn2)[C@H](O)C[C@H]1c1ccccc1	u	-14.6%
COC1=C[C@H](C(=O)NC2CCN(Cc3ccccc3)CC2)[C@@]2(C)Cc3ccccc3[C@@H]2CC1=O	-18.2%[8.59 µM]	28.0%[8.59 µM]
CC(C)=CCCC(C)=CCON=C1C[C@@H](O)[C@@H](O)[C@@H]2[C@H]3C(=O)N(c4ccc(F)cc4F)C(=O)[C@@H]3CC[C@H]12	u	7.9%[8.59 µM]
C[N+](C)(CCCCCC[N+](C)(C)CCCN1C(=O)c2ccccc2C1=O)CCCN1C(=O)c2ccccc2C1=O	5.3%	-6.1%
CCOC(=O)[C@@]12[C@@H]3[C@@H](CCN3C(=O)N[C@H]1c1ccccc1)C2(C)C	1.8%[8.59 µM]	x
Oc1cccc(-c2c3nc(c(-c4cccc(O)c4)c4ccc([nH]4)c(-c4cccc(O)c4)c4nc(c(-c5cccc(O)c5)c5ccc2[nH]5)CC4)C=C3)c1	u	25.1µM*
CC(C)(C)c1ccc(S(=O)(=O)/C=C\C#N)cc1	15.8µM*	35.5µM*
C=CCOC(=O)N[C@H](c1ccc2ccccc2c1)[C@H](C)C=CCC(=O)OC	-4.3%[8.59 µM]	x
COc1ccc(C=CNC(=O)c2ccc(OC)cc2)cc1	17.8%[8.59 µM]	3.4%[8.59 µM]
CCC(=O)OC1(C)C(=O)C=C2C=C(/C=C/COC)OC=C2C1=O (configuration not stated)	-14.1%	0.1%
CC1(C)OC2CC(=O)OCC23C1CC(=O)C1(C)C3CC[C@@]2(C)[C@H](c3ccoc3)OC(=O)C3OC312 (some centres not stated)	1.8%	-11.9%
Nc1ncn(C2CC(O)C(CO)O2)c(=O)n1 (configuration not stated)	-6.2%	-12.4%
CC(C)=CCN1C(=O)[C@@]2(CC(C)=C[C@@H](COCc3ccccc3)O2)c2ccccc21	2.9%[8.59 µM]	x
CC(Nc1oc(-c2ccccc2)nc1C(C)(C)C)c1ccccc1 (configuration not stated)	-4.8%[8.59 µM]	x
Cc1cc2c(c(=O)n1-c1ccccc1)[C@H]1O[C@](c3ccsc3)(Cc3cc(C#N)ccc31)O2	-12.1%[8.59 µM]	3.9%[8.59 µM]
CNc1cc(OC)c(C(=O)N[C@H]2CCN(Cc3ccccc3)[C@H]2C)cc1Cl	17.8µM*	u
SMILES	Marburg entry	LASV entry inh
N[C@H](C(=O)O)c1ccc(O)c(C(=O)O)c1	11.5%	-3.0%
FC(F)(F)c1ccc(-c2nc(-c3ccccc3)oc2Nc2ccc3ccccc3c2)cc1	31.9%[8.59 µM]	x
CO[C@@H]1[C@@H](OC)[C@H](C)[C@@](O)(CC(=O)O)O[C@H]1[C@H](C)[C@H]1O[C@@]2(CC[C@@](C)([C@H]3CC[C@@](C)([C@@H]4O[C@@H]([C@H]5O[C@](C)(O)[C@H](C)C[C@@H]5C)C[C@@H]4OC4C[C@H](OC)[C@@H](OC)[C@H](C)O4)O3)O2)C[C@H](O)[C@H]1C (some centres not stated)	u	1µM*
COC1=C2C[C@@H](C)C[C@H](OC)[C@H](O)[C@@H](C)/C=C(\C)[C@H](OC(N)=O)[C@@H](OC)/C=C\C=C(/C)C(=O)NC(=CC1=O)C2=O	15.8µM*	17.8µM*
O=S(=O)(NCCNC/C=C/c1ccc(Br)cc1)c1cccc2cnccc12	12.6µM*	-7.4%
COC[C@@H]1N[S+](=O)([O-])c2ccc(Br)cc2O[C@@H]1c1ccccc1	-6.7%	-7.8%
CCC=C1C(=O)[C@]2(C(=O)c3ccccc3)C[C@H]3CCC(CCC)(C2=O)[C@@]13OC	u	-10.5%[8.59 µM]
Cc1[nH]c(/C=C2\C(=O)Nc3ccc(S(=O)(=O)N(C)c4cccc(Cl)c4)cc32)c(C)c1C(=O)N1CCN(C)CC1	10µM*	u
Cc1nnsc1C(=O)NCC1Cc2cccc(-c3ncccn3)c2O1 (configuration not stated)	-6.5%	2.4%
COc1ccc([C@]23Cc4cc(OC)c(OC)cc4[C@H](O2)C2=C(CC(C)(C)CC2=O)O3)cc1	20.0%[8.59 µM]	-6.5%[8.59 µM]
NCCNC(=O)c1ccc(Cl)cc1	7.4%	-2.0%
CCOC(=O)CN1C(=O)N(CC)C(C)=C(C(=O)OC)C1c1ccccc1 (configuration not stated)	u	-25.0%[8.59 µM]
CC(C)C(=O)N[C@H]1CCCN1C(=O)C=Cc1ccccc1	-22.4%[8.59 µM]	13.0%[8.59 µM]
O=C(Oc1ccccc1)[C@H]1O[C@H]1c1ccccc1	34.4%[8.59 µM]	x
Cc1ccccc1Nc1oc(-c2ccccc2)nc1-c1ccc(C(F)(F)F)cc1	16.6%[8.59 µM]	u
O=C(Cc1ccc(Cl)c(Cl)c1)N1CCCC[C@H]1CN1CCCC1	u	-24.6%
COCCN1C(=NCC(C)C)NC(c2ccccc2)C(C(=O)OC)=C1C (configuration not stated)	28.6%[8.59 µM]	x
COc1ccc([C@@H]2Sc3ccccc3N(CCN(C)C)C(=O)[C@@H]2OC(C)=O)cc1	28.2µM*	4.47µM*
C#C[C@]1(O)CC[C@H]2[C@@H]3CCC4=CCCC[C@@H]4[C@H]3C(=C)C[C@@]21CC	-11.5%	-26.1%
COc1ccc(NC(=O)c2ccc(-c3ccc(-c4noc(C)n4)cc3C)cc2)cc1N1CCN(C)CC1	6.31µM*	15.8µM*
COC(=O)C1=C(C(=O)OC)[C@@H]2N(C)c3ccccc3[C@@]23C[C@@H](CO)N(C(=O)NC2CCCCC2)C3=N1	-1.9%[8.59 µM]	-2.9%[8.59 µM]
CC1=CC(=O)c2ccccc2C1=O	10µM*!	u
Clc1ccc(-c2nn3ncccc3c2-c2ccnc(Nc3ccccc3)n2)cc1	6.28µM*	x
COC(=O)C1=C(C(=O)OC)[C@@H]2N(C)c3ccccc3[C@@]23C[C@@H](C(=O)OC)N(C(=O)NC(C)(C)C)C3=N1	14.5%[8.59 µM]	x
COc1cc2nc(N3CCN(C(=O)OCc4ccccc4)[C@H](C(=O)NC(C)(C)C)C3)nc(N)c2cc1OC	11.2µM*	1.3%
